Records with an inconclusive call do not appear. Activity calls are given as the source filed them. Rule for the calls, unless noted: active = hit-call score of the fitted dose curve at least 0.9, where 1 is the maximum; inactive = score below 0.9.
Assays:
TTR (gene 7276) = assay: CCTE_GLTED_hTTR_0.125uM: CCTE's human Transthyretin (hTTR) Inhibition Assay, with 0.125uM TTR, Great Lakes Toxicology and Ecology Division (GLTED) Lab (AID 2284431);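 note: hits lower the fluorescence signal relative to DMSO baseline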
How it was run: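 Activity is defined as decreased ANSA fluorescence (ex 380, em 475) from human transthyretin, 0.125uM, following 2-hour chemical exposure in a cell-free setup, with DMSO as baseline.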

[1] = CCTE_Padilla_ZF_Score.General: CCTE's 144 Hour Post-fertilization zebrafish Assay Score for General Malformation, Padilla Lab (AID 2284411)
How it was run: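 Wild-type zebrafish embryos were plated singly at 6-8 hpf in 10% Hanks' and exposed in sealed wells at 26C until rinsed on 5 dpf. At 6 dpf two blinded assessors scored mortality, hatching and malformations by stereomicroscopy; gain-of-signal versus DMSO.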

[2] = tested on: SRY-box transcription factor 17 (SOX17) Protein Expression, Deisenroth Lab, SOX17 (gene 64321); assay: CCTE_Deisenroth_DEVTOX-GLR_legacy_Sox17: (Legacy) CCTE's DevTox GLR-Endo Assay Evaluation of SRY-box transcription factor 17 (SOX17) Protein Expression, Deisenroth Lab (AID 2284341); details: actives raise or lower the signal
How it was run: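 Using the RUES2-GLR line, compounds are tested as 10-point series during 48-h defined-media differentiation. Sox17 reporter fluorescence per cell determines positivity; endpoint is percentage positive, analysed bidirectionally versus DMSO baseline.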

[3] = tested on: SRY-box transcription factor 2 (SOX2) Protein Expression, Deisenroth Lab, SOX2 (gene 6657); assay: CCTE_Deisenroth_DEVTOX-GLR_legacy_Sox2: (Legacy) CCTE's DevTox GLR-Endo Assay Evaluation of SRY-box transcription factor 2 (SOX2) Protein Expression, Deisenroth Lab (AID 2284346)
How it was run: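 RUES2-GLR human pluripotent cells were differentiated for 48 h with two chemical doses 24 h apart, over 1 nM-200 uM. Sox2+ cells were those above 5x BMAD of the endoderm-control median; percent Sox2+ minus the 0.2% DMSO median was used, from n=4 replicates.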

[4] = CCTE_Deisenroth_H295R-HTRF_384WELL_ESTRADIOL: CCTE's H295R-HTRF Assay Evaluation of Estradiol Concentration, Deisenroth Lab (AID 2284361); details: actives raise or lower the signal
How it was run: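 H295R cells exposed 48 h to chemicals at 0.001 - 100 uM final (nine points, triplicate); estradiol in conditioned medium measured by HTRF immunoassay, fitted bidirectionally versus DMSO. Viability by CellTiter-Glo on same plates.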

[5] = CCTE_Deisenroth_H295R-HTRF_384WELL_TESTOSTERONE: CCTE's H295R-HTRF Assay Evaluation of Testosterone Concentration, Deisenroth Lab (AID 2284373); details: actives raise or lower the signal
How it was run: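 Testosterone secreted into medium was quantified by direct HTRF immunoassay after a 48 h treatment of H295R adrenocortical cells (nine concentrations, 0.001–100 uM final). Gain or loss fitted relative to DMSO; CellTiter-Glo viability read on same plates.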

[6] = CCTE_Deisenroth_H295R-HTRF_384WELL_CTOX: Cytotoxicity Assessment in CCTE's H295R-HTRF Assay, Deisenroth Lab (AID 2284380; active = hit-call score of the fitted dose curve at least 0.9, where 1 is the maximum)
How it was run: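 H295R adrenocortical carcinoma cells plated 24 h, then exposed 48 h to nine-point series 0.001–100 uM final, triplicate, n=5. ATP measured by CellTiter-Glo 2.0 luminescence on same plates after medium collection; loss versus DMSO.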

[7] = tested on: SRY-box transcription factor 2 (SOX2) Protein Expression, Deisenroth Lab, SOX2 (gene 6657); assay: CCTE_Deisenroth_DEVTOX-GLR_Endo_SOX2: CCTE's DevTox GLR-Endo Assay Evaluation of SRY-box transcription factor 2 (SOX2) Protein Expression, Deisenroth Lab (AID 2284412; active = hit-call score of the fitted dose curve at least 0.9, where 1 is the maximum)
How it was run: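 RUES2-GLR human pluripotent cells were seeded 24 h, then differentiated 48 h with two chemical exposures 24 h apart. Cells were fixed, nuclei stained and imaged by high-content microscopy. Endpoint is %SOX2+ cells over cell count, minus 0.2% DMSO control; 10-point series 1 nM–200 uM.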

[8] = tested on: SRY-box transcription factor 17 (SOX17) Protein Expression, Deisenroth Lab, SOX17 (gene 64321); assay: CCTE_Deisenroth_DEVTOX-GLR_Endo_SOX17: CCTE's DevTox GLR-Endo Assay Evaluation of SRY-box transcription factor 17 (SOX17) Protein Expression, Deisenroth Lab (AID 2284413)
How it was run: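 RUES2-GLR human pluripotent cells were differentiated toward endoderm for 48 h and received two compound doses 24 h apart (1 nM - 200 uM, 10 points). High-content imaging of fixed cells gave the percent SOX17+ cells per cell count, expressed as percent change versus 0.2% DMSO.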

[9] = tested on: Brachyury (BRA) Protein Expression, TBXT (gene 6862); assay: CCTE_Deisenroth_DEVTOX-GLR_Endo_BRA: CCTE's DevTox GLR-Endo Assay Evaluation of Brachyury (BRA) Protein Expression, Deisenroth Lab (AID 2284417)
How it was run: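 Percent BRA+ (mesoderm) RUES2-GLR cells after 48 h differentiation with two exposures, 1 nM - 200 uM; 0.2% DMSO control subtracted.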

[10] = CCTE_Deisenroth_DEVTOX-GLR_Endo_CellCount: Viability Assessment in CCTE's DevTox GLR-Endo Assay, Deisenroth Lab (AID 2284420)
How it was run: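 Measured 48 h after dosing: fluorescent nuclei counted by imaging in human RUES2-GLR cells under defined differentiation media, tested at 1 nM - 200 uM. Values are percent cell-count change relative to 0.2% DMSO.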

[11] = tested on: SRY-box transcription factor 17 (SOX17) Protein Expression, Deisenroth Lab, SOX17 (gene 64321); assay: CCTE_Deisenroth_DEVTOX-GLR_Pluri_SOX17: CCTE's DevTox GLR-Pluri Assay Evaluation of SRY-box transcription factor 17 (SOX17) Protein Expression, Deisenroth Lab (AID 2284427; active = hit-call score of the fitted dose curve at least 0.9, where 1 is the maximum)
How it was run: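 Using an inducible fluorescent SOX17 reporter in human pluripotent RUES2-GLR cells, compounds (1 nM - 200 uM) were given twice over 48 h differentiation. Percent SOX17+ cells minus DMSO control came from high-content image analysis.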

[12] = tested on: SRY-box transcription factor 2 (SOX2) Protein Expression, Deisenroth Lab, SOX2 (gene 6657); assay: CCTE_Deisenroth_DEVTOX-GLR_Pluri_SOX2: CCTE's DevTox GLR-Pluri Assay Evaluation of SRY-box transcription factor 2 (SOX2) Protein Expression, Deisenroth Lab (AID 2284428)
How it was run: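 Percent SOX2+ RUES2-GLR cells, determined by fluorescence microscopy after 48 h and two 24-h-interval chemical exposures spanning 1 nM–200 uM, served as the endpoint. Values are expressed relative to 0.2% DMSO; total cell counts assessed viability.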

[13] = tested on: Brachyury (BRA) Protein Expression, Deisenroth Lab, TBXT (gene 6862); assay: CCTE_Deisenroth_DEVTOX-GLR_Pluri_BRA: CCTE's DevTox GLR-Pluri Assay Evaluation of Brachyury (BRA) Protein Expression, Deisenroth Lab (AID 2284429; active = hit-call score of the fitted dose curve at least 0.9, where 1 is the maximum)
How it was run: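 RUES2-GLR human pluripotent cells differentiated 48 hours with two chemical exposures 24 hours apart, 10-point series 1 nM–200 uM. Fixed, nuclear-stained, imaged; endpoint is percent BRA+ cells minus 0.2% DMSO control.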

[14] = CCTE_Deisenroth_DEVTOX-GLR_Pluri_CellCount: Viability Assessment in CCTE's DevTox GLR-Pluri Assay Evaluation of Total Cell Counts, Deisenroth Lab (AID 2284430)
How it was run: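 RUES2-GLR human pluripotent cells, seeded 24 h, then differentiated 48 h with two chemical exposures 24 h apart; 10-point series 1 nM - 200 uM. Fixed, nuclear-stained, imaged (5 fields/well); nuclei count as % change vs 0.2% DMSO.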

[15] = CCTE_Mundy_HCI_iCellGluta_NOG_NeuriteCount: CCTE's Neurite Outgrowth Assay in iCellGluta cells for Neurite Count, Mundy Lab (AID 2284342; active = hit-call score of the fitted dose curve at least 0.9, where 1 is the maximum;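 note: chemical exposure about 48 hours starting 2 hours after plating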)

COC(=O)c1ccc(I)cc1S(=O)(=O)NC(=O)Nc1nc(C)nc(OC)n1
AC50 (TTR (gene 7276)): 1.8 µM (active)

CCC(C)OC(=O)N1CCCCC1CCO (stereo unspecified)
outcome [1]: inactive

CC(C)(c1ccc(O)cc1)c1ccc(O)cc1
AC50 [2]: 51.4 µM (active)
AC50 [3]: 50.7 µM (active)
AC50 [4]: 37 µM (active)
AC50 [5]: 0.804 µM (active)
AC50 [6]: 15 µM (active)
AC50 [7]: 64.4 µM (active)
AC50 [8]: 50.8 µM (active)
AC50 [9]: 83.8 µM (active)
AC50 [10]: 35.5 µM (active)
AC50 [11]: 29.3 µM (active)
AC50 [12]: 38.9 µM (active)
AC50 [13]: 38.4 µM (active)
AC50 [14]: 19.7 µM (active)
AC50 (TTR (gene 7276)): 7.82 µM (active)

CCCN(CCC)C(=O)SCC
outcome [15]: inactive

C#CCOC(=O)[C@@H](C)Oc1ccc(Oc2ncc(Cl)cc2F)cc1
AC50 [15]: 34 µM (active)

CSC(=O)c1cccc2nnsc12
outcome [15]: inactive

N#CSCSc1nc2ccccc2s1
AC50 (TTR (gene 7276)): 10.1 µM (active)

O=C(Nc1ccc([N+](=O)[O-])cc1Cl)c1cc(Cl)ccc1O
AC50 (TTR (gene 7276)): 0.633 µM (active)

COCCO
outcome [1]: inactive

CCCCOCCOCCOCc1cc2c(cc1CCC)OCO2
outcome [4]: inactive
outcome [5]: inactive
outcome [6]: inactive

C=CCOC(Cn1ccnc1)c1ccc(Cl)cc1Cl (stereo unspecified)
AC50 [4]: 0.447 µM (active)
AC50 [5]: 1.87 µM (active)
AC50 [6]: 84.6 µM (active)

O=C(O)C1(C(=O)Nc2ccc(Cl)cc2Cl)CC1
AC50 (TTR (gene 7276)): 8.06 µM (active)

CC(C)CCCCCCc1ccc(O)cc1
AC50 (TTR (gene 7276)): 1.87 µM (active)

CCCCC(CC)COC(=O)c1ccccc1C(=O)O (stereo unspecified)
AC50 [2]: 100 µM (active)
outcome [3]: inactive
AC50 [8]: 100 µM (active)
AC50 [9]: 160 µM (active)
AC50 [10]: 109 µM (active)
AC50 [11]: 100 µM (active)
AC50 [12]: 100 µM (active)
AC50 [13]: 70.4 µM (active)
outcome [14]: inactive
AC50 (TTR (gene 7276)): 1.44 µM (active)

Cc1nn(C)c(Oc2ccccc2)c1C=NOCc1ccc(C(=O)OC(C)(C)C)cc1
AC50 [15]: 1.39 µM (active)

CC(=O)S[C@@H]1CC2=CC(=O)CC[C@]2(C)[C@H]2CC[C@@]3(C)[C@@H](CC[C@@]34CCC(=O)O4)[C@H]12
outcome [4]: inactive
AC50 [5]: 1.28 µM (active)
outcome [6]: inactive

S=C(S)NCCNC(=S)S.[Mn+2].[S-]C([S-])=NCCN=C([S-])[S-].[Zn+2]
outcome [15]: inactive

OB(O)O
outcome [2]: inactive
outcome [3]: inactive
outcome [8]: inactive
AC50 [9]: 30.5 µM (active)
outcome [10]: inactive
outcome [11]: inactive
outcome [12]: inactive
outcome [13]: inactive
outcome [14]: inactive

CCN(CC)C(=O)c1cccc(C)c1
outcome [15]: inactive

CCCN(CCC)c1c([N+](=O)[O-])cc(C(F)(F)F)c(N)c1[N+](=O)[O-]
AC50 (TTR (gene 7276)): 0.348 µM (active)

— PubChem BioAssay (EPA / NIEHS)
